Screening data deposited in PubChem by several laboratories.
Only some compounds are listed: those with a hit (about 2.4% of all), similar ones and a draw of the others.
HTR2A ag – mouse Htr2a agonists via beta-arrestin recruitment, primary screen, cell-based, luminescence; activation, % at 7.6 µM; CHO-K1 mHTR2A beta-arrestin complementation; percent of 30 µM serotonin response; hit rate 0.66% among 360,000;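 active means activation above a run cutoff, the mean activation of all tested compounds plus 3 SD, cut at about 14% in these data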;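 further: 0% = plate median of compound wells and 100% = 30 µM serotonin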
NOD2-RIPK2 inh – NOD2-RIPK2 binding disruptors in cells, primary screen, fluorescence, CHO cells, BLA complementation. hit rate 0.38% among 360,000. Receptor-interacting serine/threonine-protein kinase 2 (Homo sapiens), O43353. CCF4 ratio. inhibition, % at 4.98 µM; in the data active means inhibition above about 21%;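 further: 0% = vehicle only and 100% = reference blocker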
TLR4-MyD88 BLA – inhibitors of TLR4-MyD88 association in cells, primary screen, cell-based, HeLa CL3-4, BLA complementation, FRET ratio; HeLa CL3-4 TLR4/MyD88 BLA complementation; hit rate 0.18% among 200,000; inhibition, % at 8.4 µM; Toll-like receptor 4 (Homo sapiens) + Myeloid differentiation primary response protein …; in the data active means inhibition above about 25%;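 further: 0% = vehicle and 100% = reference inhibitor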
TLR9-MyD88 inh – inhibitors of TLR9-MyD88 association in cells, primary screen, cell-based, CHO, BLA complementation, fluorescence. Toll-like receptor 9 (Homo sapiens) + Myeloid differentiation primary response protein …. CCF4 FRET ratio. inhibition, % at 4.98 µM. hit rate 0.21% among 340,000. AID 504734, 2011;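 active means inhibition above the mean over all tested compounds plus 3 SD, cut at about 21% in these data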;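 further: 0% = DMSO only wells and 100% = clavulanate BLA inhibitor control wells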
CRFBP-R2 block – antagonists of CRF-BP/CRF-R2 complex, primary screen, cell-based, HEK293, calcium dye fluorescence, uHTS; inhibition, % at 11.8 µM; CRF-induced calcium fluorescence; hit rate 0.59% among 350,000;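 active means inhibition of the ligand-induced calcium signal above about 50% at the single tested concentration, limit read from the data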
ABHD5 PLIN5 PPI – ABHD5-PLIN5 interaction inhibitors, primary screen, cell lysate, split luciferase complementation, luminescence; Perilipin-5 (Homo sapiens) + 1-acylglycerol-3-phosphate O-acyltransferase ABHD5 (Homo …; Split G. princeps luciferase complementation, 4 h; inhibition, % at 4 µM; hit rate 0.78% among 360,000;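 active means inhibition above the mean inhibition across every tested compound plus 3 SD, cut at about 22% in these data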;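 further: 0% = DMSO only wells and the 100% control is not disclosed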
* = called active by the depositor; . = no result shown.

SMILES	HTR2A ag	NOD2-RIPK2 inh	TLR4-MyD88 BLA	TLR9-MyD88 inh	CRFBP-R2 block	ABHD5 PLIN5 PPI
COc1cc(CN2C[C@@H](CO)O[C@@H](n3cnc4c(N5CCCC5)ncnc43)C2)cc(OC)c1OC	7	10	.	.	.	5
COc1ccc(S(=O)(=O)N(CC(C)C)C2CCS(=O)(=O)C2)cc1OC (stereo not drawn)	4	-1	.	-6	71*	-6
CC(C)(C)NC(=O)/C(=C/c1ccccc1F)NC(=O)c1ccc([N+](=O)[O-])cc1	-4	-2	2	-8	52*	1
CCCCc1nc2ccccc2c(NC(=O)CN(CC)CC)c1CCC	1	-3	-3	-3	98*	0
Cc1c(O)c(CN2CCCCC2)cc2c1oc(=O)c1ccccc12	-2	-7	4	-14	59*	4
CCCC(=O)Nc1nnc(Sc2ccc(N(C)C)cc2)s1	3	5	-11	4	69*	-5
CCCCN(CC)CCNC(=O)Cn1cc2c(n1)-c1c(oc(C(=O)N3CCCC3)c1C)CC2	6	1	.	4	0	-6
O=C(CN1CCN(C(=O)c2ccco2)CC1)Nc1cc(S(=O)(=O)N2CCCC2)ccc1Cl	7	-6	.	-5	-13	7
CCCCOCCCNC(=O)C[C@@H]1C[C@@]2(C(=O)OC)CCCCC=C2N(Cc2ccco2)C1=O	-1	-1	.	.	.	0
CC(Nc1ccc(Br)cc1)C(=O)Nc1cccc(S(=O)(=O)N2CCOCC2)c1 (stereo not drawn)	-5	1	.	-8	90*	-2
CCCCNCCOCCSc1ccc(Cl)cc1	30*	4	11	-6	8	-3
CCCCc1nc(NCCO)c(C#N)c2c1CCCC2	-6	5	1	-3	-17	-3
Cc1ccc(S(=O)(=O)N[C@H](CNCc2ccccc2)C(C)C)cc1	-3	-17	.	.	.	2
COC(=O)C[C@H]1CC[C@H](NC(=O)Nc2ccccc2F)[C@@H](CO)O1	-3	-13	.	.	.	3
O=C1/C(=C/c2ccc(O)c([N+](=O)[O-])c2)SC(=S)N1Cc1ccccc1	2	-11	3	6	108*	4
CC(=O)Nc1ccc(OCC[n+]2cccc(C(N)=O)c2)cc1	1	0	-8	.	61*	-1
CCn1c(C(C)NS(=O)(=O)c2ccc(Cl)cc2)n[nH]c1=S (stereo not drawn)	8	0	.	0	12	-3
CCN1CCN(CC(=O)Nc2ccc3c(c2)OCO3)C(=O)C1=O	23*	-5	-3	-5	7	1
Cc1ccc(C(O)c2ncc(-c3cccc4ccccc34)[nH]2)c(C)c1 (stereo not drawn)	-1	0	.	.	.	-11
Cc1cc(NC2CCCCC2)nc(NCc2ccccc2)n1	0	5	-5	-1	-81	15
CCN1CCN(C(=O)/C=C/c2ccc(C)o2)CC1	2	6	2	-2	-5	-1
CCOC(=O)c1[nH]c2ccc(OC)cc2c1NC(=O)CCN1CCSCC1	-2	-3	3	-9	-5	-1
O=c1[nH]c(SCc2n[nH]c(=S)n2-c2ccccc2)nc2ccccc12	1	-4	-7	2	-25	-6
CCCn1c(N)c(Sc2ccccc2)c(=O)n(CCC)c1=O	18*	-2	1	4	-1	0
Cc1c(NC2=C(Cl)C(=O)N(c3ccccc3Cl)C2=O)c(=O)n(-c2ccccc2)n1C	1	2	2	-6	53*	11
CN(C)C(=O)c1cnc(Cc2c[nH]c3ccccc23)c(I)c1	2	11	.	.	.	-1
CC1(C)CC(=O)C(C2C3=C(CC(C)(C)CC3=O)Oc3ccc4ccccc4c32)C(=O)C1 (stereo not drawn)	1	-11	-4	-2	81*	-1
COc1ccc(Br)cc1CN1CCN(C(=O)c2ccco2)CC1	-2	-7	.	-22	15	1
